Screens from PubChem BioAssay.
Shiga toxin inh = Shiga toxin inhibition; Vero cells, Shiga toxin protein synthesis inhibition reporter; 290,000 compounds, 9.2% hits; inhibition, % at 38.7 µM; in the data active = inhibition mostly above about 28%, no sharp cut-off; inactive = mostly below about 43%
Giardia FBPA inh = blocks Giardia fructose-bisphosphate aldolase activity; Potency, µM (titrated, usually from 59.6 µM), usual class: inhibitors; 290,000 compounds, 0.71% hits; purified Giardia FBPA; A8B2U2; AID 2451; note: nearly all actives have a fitted effect of over 55% in size
Target sequence (A8B2U2 whole entry, looked up): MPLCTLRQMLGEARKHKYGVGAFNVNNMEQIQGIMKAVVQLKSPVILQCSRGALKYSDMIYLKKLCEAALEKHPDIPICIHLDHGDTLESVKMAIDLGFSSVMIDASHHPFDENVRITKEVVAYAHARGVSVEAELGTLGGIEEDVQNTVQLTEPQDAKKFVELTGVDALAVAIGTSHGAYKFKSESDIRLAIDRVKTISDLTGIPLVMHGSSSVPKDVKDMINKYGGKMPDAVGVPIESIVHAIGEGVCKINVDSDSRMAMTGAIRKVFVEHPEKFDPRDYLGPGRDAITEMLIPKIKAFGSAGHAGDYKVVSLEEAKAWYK
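40 nM FBPA preincubated 10 min at RT with compound (up to 57.5 uM final), then substrate plus GAPDH/TPI/NAD/arsenate coupling and diaphorase/resazurin added. Fluorescence read after 20 min at RT, 525/598 nm.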
CHX counter = affects cycloheximide protein synthesis inhibition readout, counter-screen; 300,000 compounds, 12% hits; cell reporter, cycloheximide protein synthesis inhibition counterscreen; max response, %; in the data active = max response mostly above about 13%, no sharp cut-off; inactive = mostly below about 14%; note: read at 38.3 µM for the half of the compounds with a filed dose
LmPK inhibitor = blocks Leishmania mexicana pyruvate kinase activity; Q27686; purified LmPK, Kinase-Glo ATP luminescence, 1 h; Potency, µM (top dose mostly 57.5 µM), hits mostly inhibitors; 290,000 compounds, 0.37% hits
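Screened at intermediate enzyme activity to detect both inhibitors and activators: LmPK at 0.1 nM, with a 0.5 nM enzyme column as activation reference. PEP 0.5 mM, ADP 0.1 mM; ATP detected by luminescence after 1 h.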
RE007 growth inh = less growth of the S. pombe RE007 Vpr strain; S. pombe RE007 Vpr strain, BacTiter-Glo ATP luminescence, 24 h; Potency, µM (doses to about 92.2 µM), actives largely listed as inhibitors; 360,000 compounds, 0.21% hits; active = well fitted falling curve with a large enough effect; inconclusive = small, poorly fitted or top-dose-only effect; inactive = no such curve, though single readings can be large or run the other way; note: nearly all actives have a fitted effect of over 50% in size
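Fission yeast strain RE007, carrying one chromosomally integrated HIV-1 vpr copy, was seeded at OD 0.01 in PMG+AL medium with 23 nL pinned compound. After 24 h at 30 °C and 99% humidity, viability was read by BacTiter-Glo luminescence.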
TbPYK inhibitor = inhibitors of Trypanosoma brucei pyruvate kinase; TbPYK enzyme, Kinase-Glo Plus ATP luminescence, 45 min; Potency, µM (series often up to 76.8 µM), actives largely listed as inhibitors; 410,000 compounds, 0.12% hits; note: nearly all actives have a fitted effect of over 50% in size
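Enzyme and substrate buffer are dispensed first and compound is pin-transferred. ADP at 130 uM final then starts the reaction, which runs 45 min at room temperature. Detection reagent is added for 10 min before luminescence is imaged.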
Hits are given with their value; - = inactive; ? = inconclusive; . = no result shown; + = active, no number; [ ] = dose if it differs, or a comment. The entries come from a sample that favours hits as a whole. Unless noted, calls come from the whole dose curve; as a rule, active = well fitted curve in the direction sought with a large enough effect; inconclusive = small, poorly fitted or top-dose-only effect, or another doubt; inactive = no such curve, though single readings can be large; an effect the other way counts as inactive or inconclusive.

SMILES	Shiga toxin inh	Giardia FBPA inh	CHX counter	LmPK inhibitor	RE007 growth inh	TbPYK inhibitor
CN(C(=O)COc1ncnc2sccc12)C1CCCCC1	.	.	.	.	-	-
CCN=c1scc(-c2ccco2)n1/N=C/c1ccc(O)cc1	69	-	39	-	-	-
O=C(/C=C/c1ccccc1)Nc1cccc(C(=O)N2CCCCC2)c1	.	.	.	.	-	-
Cc1cccc(NC(=O)Cn2nnc3ccccc32)c1	136	-	44	-	-	-
COc1cccc(/C=N/NC(=O)C(C)n2nnc3ccccc32)c1 (stereo unspecified)	-	-	25.0	-	-	?
O=c1c(Cl)cc(Cl)nn1-c1ccccc1	-	-	-	-	?	-
O=C(/C=C/c1ccco1)c1ccccc1O	59	-	33	?	-	-
CC(C)(C)C(=O)/C=c1\[nH]c(=O)/c(=C\c2ccc(F)cc2)s1	-	-	11	-	-	-
CCC(c1nnnn1-c1c(C)cccc1C)N1CCCN(Cc2ccc(F)cc2)CC1 (stereo unspecified)	.	.	.	.	-	-
C=C1/C(=C/C=C2\CCCC3(C)[C@@H]([C@H](C)/C=C/C=C/C(O)(CC)CC)CC[C@@H]23)C[C@@H](O)C[C@@H]1O (stereo partly specified)	.	.	.	.	.	-
COc1ccc(OC)c(NC(=O)N2CCC(CN3CCCCC3)CC2)c1	.	.	.	.	.	-
CCOC(=O)C1CCN(c2nnc(N3CCCC3=O)s2)CC1	42.8	-	23.4	-	-	-
O=C(Cn1cnc2c(cnn2-c2ccc(Cl)cc2)c1=O)N1CCN(c2ccccc2)CC1	-	-	-	-	-	-
Cc1oc(=O)c(NC(=O)c2ccccc2)cc1C(N)=O	-	-	-	-	-	-
CC(=O)Nc1ccc2nc(C3CC3)n(Cc3ccc(Cl)cc3)c(=O)c2c1	49.5	-	22.7	-	-	-
CSc1ncc(Cl)c(C(=O)Nc2c(C(=O)c3ccc(C)c(F)c3)oc3ccccc23)n1	.	.	.	.	.	-
COc1ccc(-n2ncc3c(N4CCC(C)CC4)ncnc32)cc1	26.2	-	20.1	-	-	-
Cc1ccc2oc3c(c(=O)c2c1)C(c1ccc(F)cc1)N(Cc1ccc2c(c1)OCO2)C3=O (stereo unspecified)	.	.	.	.	.	-
O=C(N/N=C/C1CC2CCC1C2)c1c[nH]c2ccccc12 (stereo unspecified)	-	-	23	-	-	-
Cc1ccc(/C=C(\C#N)C(=O)N2CCCC2)c(C)c1	125	-	37	-	-	-
Cc1ccc(F)cc1-c1ccc(C(=O)N=C(N)N)o1	60	-	32	.	.	.
COc1ccc(-c2nc3ccccc3o2)cc1NC(=O)c1ccc(N2CCC(C)CC2)c([N+](=O)[O-])c1	.	.	.	.	.	-
Cc1cc(NC(=O)CCc2ccc(C)o2)no1	-	-	-	-	-	-
C=C[C@]1(C)C[C@@H](OC(=O)CO)[C@]2(C)C(C)CC[C@]3(CCC(=O)[C@H]32)[C@@H](C)[C@@H]1O (stereo partly specified)	.	.	.	.	.	-
COc1ccc(CCNc2nc3c(c(=O)n(C)c(=O)n3C)n2Cc2ccc(F)cc2)cc1OC	.	.	.	.	.	-
SMILES	Shiga toxin inh	Giardia FBPA inh	CHX counter	LmPK inhibitor	RE007 growth inh	TbPYK inhibitor
CC12CN3CC(C)(CN(C1)C3c1ccc3ccccc3c1O)C2=O (stereo unspecified)	-	12.6µM	-	-	-	-
Cc1cc(C(=O)NCC(c2ccco2)N(C)C)ccc1[N+](=O)[O-] (stereo unspecified)	-	-	8.9	-	-	-
Cc1ccc(-n2nc3c(=O)n(CC(=O)NC4CCCCCC4)nc(C)c3c2C)cc1	-	-	-	-	-	-
Oc1c(Br)cc(/C=N/Nc2nncc3ccccc23)cc1Br	-	?	30	-	-	-
O=C(Cn1cnc2ccccc2c1=O)c1ccc(Cl)cc1	120.3	-	44.2	-	-	-
c1ccc(N=Nc2cn[nH]c2-c2ccco2)cc1	-	-	-	-	-	-
CC1(C)CC(=O)c2cc(C(=O)Nc3ccc(Br)cc3)c(=O)n(-c3ccc(Cl)cc3)c2C1	.	.	.	.	.	-
COc1cc(/C(C)=N/NC(=O)CSc2nncn2C)ccc1OCc1ccccc1Cl	84.4	-	37.7	-	-	-
N#Cc1cccc(NC(=O)c2cc(C3CCCCN3S(=O)(=O)c3ccccc3)on2)c1 (stereo unspecified)	.	.	.	.	-[18.4 µM]	-
COc1cc(/C=C(\C#N)c2nc3ccccc3[nH]2)ccc1OC(=O)c1ccco1	43	-	48	-	-	-
CC(C)CNC(=O)C1C(=O)Nc2ccccc2C(=O)N1C(C)(C)C (stereo unspecified)	.	.	.	.	-	.
CC1CCN(C(=O)c2ncn3c2c(=O)[nH]c2ccc(Br)cc23)CC1	.	.	.	.	-	-
COc1ccc(CNc2ccc(C)c(C)c2)c(OC)c1OC	-	-	24	-	-	-
Cc1cccc(C(=O)Nc2cccc(S(=O)(=O)NCc3ccco3)c2)c1	.	.	.	.	-	-
NS(=O)(=O)c1ccc(CNc2ccc3ccccc3n2)cc1	88	?	-	-	-	-
O=C(NCc1ccccn1)C1CC(c2ccccc2O)=NO1 (stereo unspecified)	-	-	-	-	-	-
Oc1c(C2=NCCNC(C(F)(F)F)=C2)ccc2ccccc12	69.6	?	38.4	-	-	-
Cc1sc2ncnc(Sc3ccccc3C(=O)O)c2c1C	-	-	-	-	-	-
O=C(Oc1ccc(/C=N/NC(=O)c2ccco2)cc1)c1ccccc1	.	.	.	.	-	-
Cc1ccc(-c2nc(Nc3cccc(O)c3)c3ccccc3n2)cc1	-	-	-	-	-	-
CCOC(=O)c1c(C)[nH]c(C(=O)CSc2ccccc2)c1C	53	-	43	-	-	-
CC(=O)O[C@@H](Cc1ccc(O)cc1)C(=O)CC(C)C	.	.	.	.	-	-
CCOc1ccc(-n2c(-c3ccco3)n[nH]c2=S)cc1	-	-	-	?	-	?
O=C1O/C(=C/c2ccccc2)c2ccccc21	+	-	65	-	-	-
COc1ccc(OC)c(/C=N/NC(=O)c2cnccn2)c1	69.2	-	-	-	-	-
SMILES	Shiga toxin inh	Giardia FBPA inh	CHX counter	LmPK inhibitor	RE007 growth inh	TbPYK inhibitor
COc1cccc(-c2nnc(Nc3nc4c(F)cccc4s3)o2)c1	82	-	-	-	-	-
COc1cc(/C=C2\SC(=S)N(NC(=O)c3ccccc3OC)C2=O)ccc1O	-	-	17.2	-	-	-
O=C(/C=C/N1CCOCC1)c1ccc(-c2ccccc2)cc1	-	-	42.1	-	-	-
Cc1cc2nc(SCCN3CCCC3)[nH]c2cc1C	-	-	12	-	-	-
CCN[C@@H]1C[C@H](C)S(=O)(=O)c2sc(S(N)(=O)=O)cc21	.	-	.	.	.	-
COc1ccc(/C(N)=N/OC(=O)CC2CCCCC2)cc1OC	55	.	50	-	-	-
CC1=NN(C(N)=S)C(=O)C1N=Nc1ccccc1 (stereo unspecified)	-	-	-	-	-	-
CCn1cc(C(=O)NCCc2ccc(OC)c(OC)c2)c(=O)c2cc(S(=O)(=O)N3CCc4ccccc4C3)ccc21	.	.	.	.	.	-
O=C(CCC1N=C2c3ccccc3N=C(SCc3ccc(Cl)cc3)N2C1=O)N1CCN(c2ccccc2)CC1 (stereo unspecified)	.	.	.	.	.	-
